Test results: PubChem BioAssay AID602474 (National Center for Advancing Translational Sciences (NCATS), 2012)
Results filed as inconclusive are left out. Entries that show only a call come without a potency. Calls of active or inactive are those of the source. The call rests on the fitted dose curve; in most records, active means well fitted inhibition curve with a large enough effect; inconclusive means small, poorly fitted or top-dose-only effect; inactive means no such curve, though single readings can be large or run the other way.

Biological target: Luciferin 4-monooxygenase (Photinus pyralis) (UniProt P08659)
Experiment: FLuc inhibitory activity for the follow-up compounds in a biochemical assay with a commercial detection reagent - BriteliteTM Plus (PerkinElmer)
Settings: purified FLuc, Britelite Plus luminescence; series mostly up to 38.3 µM
From the text: NCGC Assay Overview: Firefly (Photinus pyralis) luciferase is one of the most commonly used transcriptional reporters. It is considered one of the more dynamically responsive reporters - that is, responsive to changes in reporter transcription - as it requires no post-translational modifications and is enzymatically active directly after protein synthesis (Wood, 1998). With no endogenous expression in mammalian cells and without the requirement of external excitation, it offers very little background signal, thus generally providing excellent signal to background for most assays. Previous profiling work to determine the prevalence of compounds that affect FLuc enzymatic activity (PubChem AID 411) identified that ~3% of the MLSMR library (then at ~72K) inhibited FLuc (Auld et al., 2008). […] Of the compounds identified in this profile that inhibited FLuc, 151 compounds were selected for further analysis, in an effort to better understand their mode of inhibiting FLuc. The assay described here was to determine the activity of the compounds in a FLuc assay that used a commercial formulation of detection reagent (BriteliteTM Plus; PerkinElmer).
NCGC Assay Protocol Summary: Reagents: Britelite Plus detection reagent; 50mM Tris acetate, pH 7.5; 10nM P. pyralis luciferase (Sigma #L9506) Control compounds used were two known firefly luciferase inhibitors (3-(5-(3-chlorophenyl)-1,2,4-oxadiazol-3-yl)benzoic acid and 5-(2-fluorophenyl)-3-phenyl-1,2,4-oxadiazole), and DMSO. Assay Summary: Three microliters of buffer containing firefly luciferase (final concentrations: 50mM Tris acetate, 10nM P. pyralis luciferase) are dispensed into each well of a Greiner white, solid-bottom 1536-well format plate using a flying reagent dispenser (FRD). These assay plates were then treated with 23nL of compound or DMSO using a Kalypsys pin tool, which allows for delivery of a 12-point intraplate titration of each compound to the assay plate (quantitative HTS), with final compound concentrations ranging from approximately ~38uM to 0.2nM. Three microliters of 2X Britelite Plus detection reagent was then delivered by FRD to each well. Luciferase activity was then measured using a ViewLux CCD imager (PerkinElmer), with an average exposure time of 2-30 seconds (2X binning, medium/high gain).

Chain of Luciferin 4-monooxygenase (Photinus pyralis) (P08659 whole entry, looked up): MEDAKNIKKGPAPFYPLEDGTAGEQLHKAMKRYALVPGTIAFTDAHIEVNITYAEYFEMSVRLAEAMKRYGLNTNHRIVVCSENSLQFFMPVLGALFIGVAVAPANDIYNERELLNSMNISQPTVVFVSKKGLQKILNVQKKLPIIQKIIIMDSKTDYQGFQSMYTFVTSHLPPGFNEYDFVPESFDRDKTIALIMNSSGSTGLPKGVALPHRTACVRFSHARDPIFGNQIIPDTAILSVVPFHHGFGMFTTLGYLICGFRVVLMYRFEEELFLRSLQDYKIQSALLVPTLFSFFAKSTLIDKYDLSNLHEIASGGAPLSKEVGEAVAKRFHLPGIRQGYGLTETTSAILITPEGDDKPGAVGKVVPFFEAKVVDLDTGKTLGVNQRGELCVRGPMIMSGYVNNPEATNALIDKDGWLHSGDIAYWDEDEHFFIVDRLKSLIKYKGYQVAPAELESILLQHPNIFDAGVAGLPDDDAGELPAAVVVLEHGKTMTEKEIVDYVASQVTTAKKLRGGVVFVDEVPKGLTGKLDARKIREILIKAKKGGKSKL

Question: How did the Potency turn out when Nc1ccc(-c2nc3ccc(C(=O)O)cc3s2)cc1 was run?
Answer: 0.634 µM (active)

Question: Cc1ccc(C(=O)Nc2ccc(C(=O)O)cc2)cc1S(=O)(=O)NCc1ccccc1 was tested. Which Potency did it give?
Answer: inactive

Question: O=C(O)c1ccc(NC(=O)c2ccccc2NC(=O)c2cccc(Br)c2)cc1 was tested. Which Potency did it give?
Answer: inactive

Question: How did the Potency turn out when O=C(Cc1ccccc1)Nc1ccccc1C(=O)Nc1ccc(C(=O)O)cc1 was run?
Answer: inactive

Question: With COc1ccc(C(=O)Nc2nc3ccc(OC)cc3s2)cc1 as the compound, how does the Potency read?
Answer: inactive

Question: For O=C(O)c1cccc(NC(=O)c2ccc(Cl)c(S(=O)(=O)N3CCCCCC3)c2)c1, which Potency is on record?
Answer: 3.18 µM (active)

Question: COc1ccccc1C(=O)Nc1ccc(C(=O)O)cc1 was tested. Which Potency did it give?
Answer: inactive

Question: C/C(=N\NC(=O)c1ccccc1NC(=O)c1ccc(Cl)cc1)c1ccncc1 was tested. Which Potency did it give?
Answer: 0.0159 µM (active)

Question: How did the Potency turn out when COc1cccc(-c2nc3ccccc3s2)c1 was run?
Answer: 5.65 µM (active)

Question: With COc1cc(OC)cc(C(=O)Nc2ccccc2-c2nc3ccccc3s2)c1 as the compound, how does the Potency read?
Answer: inactive

Question: For COc1ccc2nc(NC(=O)c3nc(S(=O)(=O)Cc4ccc(C)cc4)ncc3Cl)sc2c1, which Potency is on record?
Answer: inactive

Question: How did the Potency turn out when COc1ccc2nc(NC(=O)c3cccs3)sc2c1 was run?
Answer: inactive

Question: Which Potency does the source give for Cc1cccc(C(=O)Nc2ccc(-c3nc4ccccc4s3)cc2Cl)c1 here?
Answer: inactive

Question: Which Potency does the source give for COc1ccc(C(=O)Nc2ccccc2C(=O)Nc2ccc(C(=O)O)cc2)cc1 here?
Answer: 14.2 µM (active)

Question: Which Potency does the source give for COc1ccc2nc(NC(=O)c3ccc(NS(=O)(=O)c4cccs4)cc3)sc2c1 here?
Answer: inactive

Question: COc1ccc(C(=O)Nc2cccc(C(=O)O)c2)cc1S(=O)(=O)N1CCCC1 was tested. Which Potency did it give?
Answer: inactive

Question: With CCOc1ccc(C(=O)Nc2ccccc2C(=O)O)cc1 as the compound, how does the Potency read?
Answer: 3.56 µM (active)

Question: O=C(Nc1ccc(Cl)cc1-c1nc2ccccc2s1)c1ccco1 was tested. Which Potency did it give?
Answer: inactive

Question: For COc1ccc(-c2nc3ccccc3s2)cc1O, which Potency is on record?
Answer: 0.711 µM (active)

Question: How did the Potency turn out when Nc1ccc(-c2nc3cc(N)ccc3s2)cc1 was run?
Answer: 4 µM (active)

Question: Which Potency does the source give for Cc1cccc(NS(=O)(=O)c2cccc(C(=O)Nc3cccc(C(=O)O)c3)c2)c1 here?
Answer: inactive

Question: For Cc1c(C)c2ccc(OCC(=O)Nc3ccccn3)c(C)c2oc1=O, which Potency is on record?
Answer: 0.04 µM (active)

Question: With O=C(Nc1ccccc1-c1nc2ccccc2s1)c1cccnc1 as the compound, how does the Potency read?
Answer: inactive

Question: Which Potency does the source give for O=C(Nc1ccccc1C(=O)O)c1cc(S(=O)(=O)Nc2cccc(F)c2)ccc1Cl here?
Answer: inactive

Question: Which Potency does the source give for O=C(Nc1cccc(-c2nc3ccccc3s2)c1)C1=COCCO1 here?
Answer: inactive

Question: Which Potency does the source give for O=C(Nc1ccc(-c2nc3ccccc3s2)cc1)C1=COCCO1 here?
Answer: 0.4 µM (active)

Question: COc1ccc(C(=O)Nc2ccccc2C(=O)Nc2ccccc2C(=O)O)cc1 was tested. Which Potency did it give?
Answer: 11.3 µM (active)

Question: Which Potency does the source give for NC(=O)Cc1ccc2sc(-c3ccccc3)nc2c1 here?
Answer: 6.34 µM (active)

Question: With Cc1ccc(C(=O)Nc2cccc(C(=O)O)c2)cc1S(=O)(=O)N1CCOCC1 as the compound, how does the Potency read?
Answer: 11.3 µM (active)

Question: Which Potency does the source give for CC(C)c1ccc(C(=O)Nc2ccc(-c3nc4ccccc4s3)c(Cl)c2)cc1 here?
Answer: inactive

Question: Which Potency does the source give for CC(=O)Nc1cccc(C(=O)Nc2ccccc2C(=O)O)c1 here?
Answer: inactive

Question: Which Potency does the source give for COc1ccc(-c2nc3ccccc3s2)cc1NC(=O)c1ccc(F)cc1 here?
Answer: inactive

Question: Which Potency does the source give for CC(C)(C)NC(=O)c1ccccc1-c1nc2ccccc2s1 here?
Answer: inactive

Question: For CCn1c(C)nc2cc(-c3nc4n(n3)Cc3ccccc3-4)ccc21, which Potency is on record?
Answer: 0.0711 µM (active)

Question: How did the Potency turn out when Nc1cccc(-c2nc3ccc(N)cc3s2)c1 was run?
Answer: 0.798 µM (active)

Question: CCOc1ccc2nc(NC(=O)c3ccccn3)sc2c1 was tested. Which Potency did it give?
Answer: 0.895 µM (active)

Question: With O=C(O)c1ccc(NC(=O)c2cc(S(=O)(=O)N3CCCCC3)c(Cl)cc2Cl)cc1 as the compound, how does the Potency read?
Answer: inactive

Question: Cc1ccc2sc(-c3ccc(NC(=O)c4cc(-n5cnnc5)ccc4Cl)cc3)nc2c1 was tested. Which Potency did it give?
Answer: inactive

Question: O=C(Nc1cccc(-c2nc3ccccc3s2)c1)c1cc(-n2cnnc2)ccc1Cl was tested. Which Potency did it give?
Answer: inactive

Question: How did the Potency turn out when COc1ccc2nc(NC(=O)c3cnccn3)sc2c1 was run?
Answer: 2 µM (active)
